Laboratory results taken from PubChem BioAssay (NCI).
This is part of a sample that, as a whole, favours compounds with a hit. Of some 79,000 tested, about 15% had one in any assay. Activity calls are given as the source filed them. No stated cut-off is given here; in the data, active means growth inhibition above about 70%; inactive means the rest.

What was measured:
[1] = NCI Yeast Anticancer Drug Screen. Data for the rad52 strain (AID 147);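 further: 0% = growth of vehicle-treated control cultures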; conditions: S. cerevisiae rad52 mutant growth inhibition, stronger effect = higher value
How it was run: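 Genetically altered yeast (DNA damage repair defect) treated with compound; inhibition calculated relative to vehicle.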

[2] = NCI Yeast Anticancer Drug Screen. Data for the wt1 strain (AID 149);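 further: 0% = growth of vehicle-treated wt1 cultures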; conditions: S. cerevisiae wt1 strain (SPY 50644) growth inhibition, stronger effect = higher value
How it was run: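 Each compound is tested on wt1 yeast and the loss of growth versus vehicle gives the inhibition value.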

[3] = NCI Yeast Anticancer Drug Screen. Data for the rad50EPP+ strain (AID 151);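 further: 0% = growth of vehicle-treated control cultures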; conditions: S. cerevisiae rad50 mutant strain, stronger effect = higher value
How it was run: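 Strain rad50EPP+; compound exposure; % growth inhibition vs vehicle.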

[4] = NCI Yeast Anticancer Drug Screen. Data for the rad14 strain (AID 159);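 further: 0% = growth of vehicle-treated control cultures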; conditions: S. cerevisiae rad14 strain growth inhibition, stronger effect = higher value
How it was run: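 Inhibition of growth is reported for a repair-deficient yeast mutant following compound treatment, calculated relative to cultures that received vehicle.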

[5] = NCI Yeast Anticancer Drug Screen. Data for the mlh1 strain (AID 171);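 further: 0% = growth of vehicle-treated control cultures of the same strain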; conditions: S. cerevisiae mlh1 strain growth inhibition, stronger effect = higher value
How it was run: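 Yeast screen: mutant strain plus compound, growth scored against vehicle control wells.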

[6] = NCI Yeast Anticancer Drug Screen. Data for the sgs1 strain (AID 173);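 further: 0% = growth of vehicle-only control cultures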; conditions: S. cerevisiae sgs1 mutant, stronger effect = higher value
How it was run: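 Inhibition of yeast growth served as the measure. The mutant strain was treated with each compound, and growth was normalised to cultures receiving vehicle alone.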

[7] = NCI Yeast Anticancer Drug Screen. Data for the rad18 strain (AID 177); conditions: S. cerevisiae rad18 mutant growth inhibition, stronger effect = higher value
How it was run: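 Inhibition values reflect reduced yeast growth compared with vehicle-treated controls, using a strain engineered with a DNA damage repair defect.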

[8] = NCI Yeast Anticancer Drug Screen. Data for the mgt1 strain (AID 153); conditions: S. cerevisiae mgt1 mutant growth inhibition, stronger effect = higher value
How it was run: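 Read-out: yeast growth inhibition vs vehicle control. Strain mgt1, drawn from a panel altered in DNA damage repair or cell cycle control.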

[9] = NCI Yeast Anticancer Drug Screen. Data for the rad50 strain (AID 155);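 further: 0% = growth of vehicle-only cultures of the same strain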; conditions: S. cerevisiae rad50 strain growth inhibition, stronger effect = higher value
How it was run: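 Vehicle-treated cultures provide the reference for the growth inhibition reported for compound-exposed, repair-deficient yeast.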

[10] = NCI Yeast Anticancer Drug Screen. Data for the mec2-1 strain (AID 157); conditions: S. cerevisiae mec2-1 strain, stronger effect = higher value
How it was run: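 Cells of the genetically defined mec2-1 yeast strain are incubated with test compound. Inhibition of growth is calculated against vehicle-treated controls.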

[11] = NCI Yeast Anticancer Drug Screen. Data for the sgs1 mgt1 strain (AID 161);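 further: 0% = growth of cultures given vehicle only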; conditions: S. cerevisiae sgs1 mgt1 strain, stronger effect = higher value
How it was run: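 Inhibition of yeast growth, normalised to vehicle-treated controls, is reported for a strain bearing genetic alterations in DNA damage repair.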

[12] = NCI Yeast Anticancer Drug Screen. Data for the CLN2oe strain (AID 163);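 further: 0% = growth of vehicle-only control cultures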; conditions: S. cerevisiae CLN2oe strain, stronger effect = higher value
How it was run: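 Strain altered in cell-cycle control, incubated with compound; growth compared to solvent-treated controls.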

[13] = NCI Yeast Anticancer Drug Screen. Data for the cln2 rad14 strain (AID 165);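 further: 0% = growth equal to vehicle treated cultures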; conditions: S. cerevisiae cln2 rad14 strain, stronger effect = higher value
How it was run: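 The screen exposed genetically defined yeast (cln2 rad14) to test compounds and scored growth inhibition relative to vehicle-treated controls.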

[14] = NCI Yeast Anticancer Drug Screen. Data for the bub3 strain (AID 167); conditions: S. cerevisiae bub3 mutant strain, stronger effect = higher value
How it was run: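 Mutant yeast screening strain plus compound; vehicle-treated cultures serve as the 0% inhibition reference.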

[15] = NCI Yeast Anticancer Drug Screen. Data for the wt2 strain (AID 169); conditions: S. cerevisiae wt2 strain growth inhibition, stronger effect = higher value
How it was run: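 Steps: yeast strain treated with compound; growth recorded; inhibition calculated relative to cultures given vehicle alone.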

[16] = NCI Yeast Anticancer Drug Screen. Data for the mlh1 rad18 strain (AID 175); conditions: S. cerevisiae mlh1 rad18 strain growth inhibition, stronger effect = higher value
How it was run: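 Compound-treated yeast growth, normalised to vehicle controls. Strain bears defined DNA repair mutations.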

[17] = at 5.0 µM (retest, dose inferred, filed as 0.5)
[18] = at 50.0 µM (retest, dose inferred, filed as 5.0)

Measured: growth inhibition

Cc1ccc(P(c2ccc(C)cc2)c2ccc(C)cc2)cc1
inactive: [1]; at 1.2 µM -11% | [1]; at 3.7 µM -12% | [1]; at 11.0 µM 1% | [1]; at 33.0 µM 11% | [1]; at 100.0 µM 23% | [2]; at 1.2 µM -25% | [2]; at 3.7 µM -12% | [2]; at 11.0 µM -5% | [2]; at 33.0 µM 1% | [2]; at 100.0 µM 7% | [3]; at 1.2 µM -7% | [3]; at 3.7 µM -10% | [3]; at 11.0 µM -12% | [3]; at 33.0 µM -23% | [3]; at 100.0 µM -34% | [4]; at 1.2 µM -34% | [4]; at 3.7 µM -41% | [4]; at 11.0 µM -40% | [4]; at 33.0 µM -31% | [4]; at 100.0 µM -31% | [5]; at 1.2 µM -30% | [5]; at 3.7 µM -36% | [5]; at 11.0 µM -16% | [5]; at 33.0 µM -6% | [5]; at 100.0 µM 13% | [6]; at 1.2 µM -27% | [6]; at 3.7 µM -27% | [6]; at 11.0 µM 4% | [6]; at 33.0 µM 18% | [6]; at 100.0 µM 39% | [7]; at 1.2 µM -1% | [7]; at 3.7 µM -4% | [7]; at 11.0 µM 9% | [7]; at 33.0 µM 28% | [7]; at 100.0 µM 34%

O=C1c2ccccc2-c2ccc(NC(=O)C3CCCCC3C(=O)O)cc21 (stereo not drawn)
active: [8]; at 100.0 µM 72% | [4]; at 100.0 µM 86% | [14]; at 11.0 µM 72% | [14]; at 33.0 µM 80% | [14]; [18] 78% | [14]; at 50.0 µM 90.5% | [14]; at 100.0 µM 90% | [15]; at 100.0 µM 80% | [5]; at 100.0 µM 77% | [6]; at 100.0 µM 85% | [7]; at 100.0 µM 72%
inactive: [2]; at 1.2 µM 0% | [2]; at 3.7 µM -2% | [2]; at 11.0 µM -1% | [2]; at 33.0 µM 7% | [2]; at 100.0 µM 40% | [3]; at 1.2 µM 4% | [3]; at 3.7 µM 15% | [3]; at 11.0 µM 22% | [3]; at 33.0 µM 34% | [3]; at 100.0 µM 55% | [8]; at 1.2 µM -2% | [8]; at 3.7 µM -2% | [8]; at 11.0 µM -3% | [8]; at 33.0 µM 13% | [9]; at 1.2 µM 4% | [9]; at 3.7 µM 5% | [9]; [17] 3% | [9]; at 11.0 µM 10% | [9]; at 33.0 µM 24% | [9]; [18] 22% | [9]; at 50.0 µM 43.1% | [9]; at 100.0 µM 64% | [10]; at 1.2 µM 4% | [10]; at 3.7 µM 6% | [10]; [17] 18% | [10]; at 11.0 µM 5% | [10]; at 33.0 µM 18% | [10]; [18] 15% | [10]; at 50.0 µM 42.6% | [10]; at 100.0 µM 67% | [4]; at 1.2 µM -2% | [4]; at 3.7 µM -12% | [4]; at 11.0 µM -2% | [4]; at 33.0 µM 1% | [11]; [17] -2% | [11]; [18] 7% | [11]; at 50.0 µM 42.3% | [12]; at 1.2 µM -9% | [12]; at 3.7 µM -5% | [12]; at 11.0 µM -10% | [12]; at 33.0 µM -2% | [12]; at 100.0 µM 40% | [13]; [17] -20% | [13]; [18] -58% | [13]; at 50.0 µM 12.7% | [14]; at 1.2 µM 44% | [14]; at 3.7 µM 55% | [14]; [17] 6% | [15]; at 1.2 µM 0% | [15]; at 3.7 µM -1% | [15]; at 11.0 µM 1% | [15]; at 33.0 µM 24% | [5]; at 1.2 µM 7% | [5]; at 3.7 µM 3% | [5]; at 11.0 µM 4% | [5]; at 33.0 µM 1% | [6]; at 1.2 µM 3% | [6]; at 3.7 µM 7% | [6]; at 11.0 µM 15% | [6]; at 33.0 µM 41% | [16]; [17] -7% | [16]; [18] 34% | [16]; at 50.0 µM 41.2% | [7]; at 1.2 µM 12% | [7]; at 3.7 µM 2% | [7]; at 11.0 µM 16% | [7]; at 33.0 µM 31%

CN1CCN(c2ccc3nc(-c4ccc5nc(-c6ccc(O)cc6)[nH]c5c4)[nH]c3c2)CC1
inactive: [1]; at 1.2 µM 8% | [1]; at 3.7 µM -1% | [1]; at 33.0 µM 38% | [2]; at 1.2 µM 3% | [2]; at 3.7 µM 5% | [3]; at 1.2 µM -7% | [3]; at 3.7 µM -12% | [9]; at 1.2 µM 6% | [9]; at 3.7 µM 13% | [10]; at 1.2 µM -4% | [10]; at 3.7 µM -17% | [10]; [17] 63% | [4]; at 1.2 µM -16% | [4]; at 3.7 µM -16% | [11]; [17] 43% | [13]; [17] 45% | [14]; at 1.2 µM -10% | [14]; at 3.7 µM -1% | [15]; at 1.2 µM -17% | [15]; at 3.7 µM -27% | [5]; at 1.2 µM -10% | [5]; at 3.7 µM -15%
active: [1]; at 11.0 µM 98% | [1]; at 100.0 µM 98% | [2]; at 11.0 µM 98% | [2]; at 33.0 µM 98% | [2]; at 100.0 µM 97% | [3]; at 11.0 µM 83% | [3]; at 33.0 µM 97% | [3]; at 100.0 µM 97% | [9]; [17] 88% | [9]; at 11.0 µM 98% | [9]; at 33.0 µM 98% | [9]; [18] 99% | [9]; at 50.0 µM 99% | [9]; at 100.0 µM 98% | [10]; at 11.0 µM 97% | [10]; at 33.0 µM 97% | [10]; [18] 99% | [10]; at 50.0 µM 99% | [10]; at 100.0 µM 97% | [4]; at 11.0 µM 97% | [4]; at 33.0 µM 97% | [4]; at 100.0 µM 97% | [11]; [18] 99% | [11]; at 50.0 µM 99.2% | [13]; [18] 99% | [13]; at 50.0 µM 97.8% | [14]; [17] 84% | [14]; at 11.0 µM 97% | [14]; at 33.0 µM 98% | [14]; [18] 99% | [14]; at 50.0 µM 99.2% | [14]; at 100.0 µM 97% | [15]; at 11.0 µM 97% | [15]; at 33.0 µM 98% | [15]; at 100.0 µM 98% | [5]; at 11.0 µM 98% | [5]; at 33.0 µM 97% | [5]; at 100.0 µM 97%
